Some of the results follow. Where a call stands in place of a potency, no number is given. Inconclusive results are not listed. Active and inactive are the calls of the source. Calls follow the shape of the dose curve; as a rule, active = well fitted inhibition curve with a large enough effect in the main read-out, with a control signal flat; inconclusive = small, poorly fitted or top-dose-only effect, or a change in a side signal; inactive = no such curve, though single readings can be large or run the other way.

Caspase-7 (Homo sapiens), sequence (P55210 24-198 limits assumed): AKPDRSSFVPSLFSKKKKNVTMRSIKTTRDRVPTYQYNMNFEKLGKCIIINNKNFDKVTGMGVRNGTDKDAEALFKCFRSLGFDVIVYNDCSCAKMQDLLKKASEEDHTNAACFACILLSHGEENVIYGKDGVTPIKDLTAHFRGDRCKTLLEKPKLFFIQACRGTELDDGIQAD
Caspase-7 (Homo sapiens), sequence (P55210 207-303 limits assumed): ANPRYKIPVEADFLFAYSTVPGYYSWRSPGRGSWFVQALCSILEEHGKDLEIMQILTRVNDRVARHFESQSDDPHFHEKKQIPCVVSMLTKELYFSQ

In the test the target is Caspase-7 (Homo sapiens) (UniProt P55210). Kind of test: Concentration-Response Counterscreen for Redox Active Inhibitors of Caspase-7: Catalase. Particulars: Caspase-7 Ac-DEVD-AFC fluorescence rate, catalase buffer; series mostly up to 57.5 µM. The source says:
NIH Molecular Libraries Screening Centers Network [MLSCN] NIH Chemical Genomics Center [NCGC] MLSCN Grant: 1 X01 MH078950-01 PI Name: Dr. James Wells, Dr. Enrique Perez-Paya, Dr.Janice Williams, Dr. Dennis Wolan, a person NCGC Assay Overview: The caspases (Cysteine Aspartyl Protease) comprise a related family of 14 dimeric proteases that are critical mediators of apoptosis (programmed cell death) and inflammation. The caspases represent an important class of drug targets for stroke, ischemia, cancer and inflammatory diseases. […] One goal of this project was to identify compounds that act as allosteric inhibitors via stabilizing the procaspase form of the enzyme. […] After initiation of the assay with substrate the plates were rapidly read using an automated robotic system (Kalypsys, Inc.) to maintain consistent timing. […]
NCGC Assay Protocol Summary: Caspase 7 was prepared in buffer (50 mM HEPES pH 7.5, 50 mM KCl, 200 mM NaCl, 50 units/well catalase (from bovine liver, Sigma cat#100), 0.1% CHAPS) at a concentration of 66.6 nM and 3 uL was dispensed to all wells using black solid Kalypsys 1536-well plates. […] The plates were then exposed using 405 nm excitation/520 nm emission filters for 4 sec and read at 20 sec intervals for 3 min. […]
For the compound `CCN1C(=O)/C(=C2/Sc3ccccc3N2CCCS(=O)(=O)O)SC1=S`, the Potency result is “inactive”.
With `N#CC1=C(N)Oc2cc(O)ccc2C1C1CCCCC1` (configuration not stated), the Potency is 31.6 µM (active).

Values taken from PubChem BioAssay AID909 (National Center for Advancing Translational Sciences (NCATS), 2007).
